# Laboratory results taken from ChEMBL document CHEMBL3988442, “University of Dundee, Small-Polar-MMV Screening Library” (2021).
# For part of these data: Measured potencies and affinities stand elsewhere.
# Columns and labels:
# Parameters in all cases: scale not given: direction of the effect not stated beside the values
# [1] = molecular target: Protein translocase subunit SecA (Escherichia coli (strain K12)) (UniProt P10408); assay: Assay to Identify E. coli SecA ATPase Inhibitors; type: functional; details: 30 µM
# Chain of Protein translocase subunit SecA (Escherichia coli (strain K12)) (P10408 whole entry): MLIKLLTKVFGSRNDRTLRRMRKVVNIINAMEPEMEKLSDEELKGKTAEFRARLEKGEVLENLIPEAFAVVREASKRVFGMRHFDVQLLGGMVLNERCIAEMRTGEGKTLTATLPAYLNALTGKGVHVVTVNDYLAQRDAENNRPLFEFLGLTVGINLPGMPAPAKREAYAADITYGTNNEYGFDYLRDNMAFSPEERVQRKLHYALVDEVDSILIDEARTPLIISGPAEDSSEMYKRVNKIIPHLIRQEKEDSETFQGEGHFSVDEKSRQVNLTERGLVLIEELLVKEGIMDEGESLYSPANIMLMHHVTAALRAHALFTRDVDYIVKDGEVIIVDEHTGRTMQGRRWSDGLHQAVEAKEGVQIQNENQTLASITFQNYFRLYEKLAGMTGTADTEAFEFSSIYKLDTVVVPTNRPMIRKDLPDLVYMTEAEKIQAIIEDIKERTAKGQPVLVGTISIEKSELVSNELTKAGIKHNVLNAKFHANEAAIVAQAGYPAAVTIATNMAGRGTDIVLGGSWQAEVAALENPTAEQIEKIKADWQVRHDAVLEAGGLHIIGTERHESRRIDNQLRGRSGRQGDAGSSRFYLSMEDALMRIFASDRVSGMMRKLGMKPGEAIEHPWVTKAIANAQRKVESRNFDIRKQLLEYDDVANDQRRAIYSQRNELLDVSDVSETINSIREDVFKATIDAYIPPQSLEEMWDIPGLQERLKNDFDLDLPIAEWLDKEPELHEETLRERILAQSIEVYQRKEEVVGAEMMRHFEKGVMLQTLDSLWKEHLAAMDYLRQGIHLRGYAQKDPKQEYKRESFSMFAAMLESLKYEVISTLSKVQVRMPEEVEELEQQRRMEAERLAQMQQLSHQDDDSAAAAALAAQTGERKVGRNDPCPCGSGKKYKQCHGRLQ
# [2] = molecular target: T1, Ubiquitin-activating enzyme e1, putative (Leishmania donovani (strain BPK282A1)) (UniProt E9BSI1); assay: Leishmania donovani Ubiquitin Activating Enzyme (LdE1); type: functional; details: 30 µM
# T1 sequence (whole entry): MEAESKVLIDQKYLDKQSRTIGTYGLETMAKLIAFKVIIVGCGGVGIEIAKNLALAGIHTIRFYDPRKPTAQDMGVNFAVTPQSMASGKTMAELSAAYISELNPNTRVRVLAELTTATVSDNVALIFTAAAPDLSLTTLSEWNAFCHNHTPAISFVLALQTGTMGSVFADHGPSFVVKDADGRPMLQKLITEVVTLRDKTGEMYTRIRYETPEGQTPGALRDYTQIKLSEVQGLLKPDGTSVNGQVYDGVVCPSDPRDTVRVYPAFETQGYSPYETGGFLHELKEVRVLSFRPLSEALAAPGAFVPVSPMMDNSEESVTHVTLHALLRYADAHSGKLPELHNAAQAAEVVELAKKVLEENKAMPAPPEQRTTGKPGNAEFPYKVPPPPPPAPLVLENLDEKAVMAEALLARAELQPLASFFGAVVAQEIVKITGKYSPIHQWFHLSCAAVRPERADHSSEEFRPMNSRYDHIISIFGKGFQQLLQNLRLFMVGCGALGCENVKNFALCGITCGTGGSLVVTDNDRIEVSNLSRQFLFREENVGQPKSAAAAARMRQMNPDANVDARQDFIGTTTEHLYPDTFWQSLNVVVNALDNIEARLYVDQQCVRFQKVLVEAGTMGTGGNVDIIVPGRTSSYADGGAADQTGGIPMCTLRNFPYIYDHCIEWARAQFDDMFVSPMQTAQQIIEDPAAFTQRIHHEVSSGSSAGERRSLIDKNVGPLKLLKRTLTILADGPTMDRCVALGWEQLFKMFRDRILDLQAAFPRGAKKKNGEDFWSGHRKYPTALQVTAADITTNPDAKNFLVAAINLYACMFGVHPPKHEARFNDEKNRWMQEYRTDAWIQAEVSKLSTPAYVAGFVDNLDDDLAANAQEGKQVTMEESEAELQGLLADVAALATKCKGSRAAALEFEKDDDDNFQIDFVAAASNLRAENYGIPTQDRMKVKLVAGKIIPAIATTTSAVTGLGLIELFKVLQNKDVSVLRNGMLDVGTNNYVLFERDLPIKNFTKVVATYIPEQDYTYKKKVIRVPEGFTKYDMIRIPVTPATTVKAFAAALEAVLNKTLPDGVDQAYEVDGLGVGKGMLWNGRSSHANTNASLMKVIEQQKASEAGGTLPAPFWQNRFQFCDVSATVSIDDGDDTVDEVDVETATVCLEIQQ
# [3] = molecular target: T2, Aspartate--tRNA(Asp/Asn) ligase (Mycobacterium tuberculosis (strain ATCC 25618 / H37Rv)) (UniProt P9WFW3); assay: Assay for Asp RNA synthetase-1 from Mycobacterium tuberculosis; type: functional; details: 30 µM; also: in the data most compounds retested in dose-response had high values
# T2 sequence (whole entry): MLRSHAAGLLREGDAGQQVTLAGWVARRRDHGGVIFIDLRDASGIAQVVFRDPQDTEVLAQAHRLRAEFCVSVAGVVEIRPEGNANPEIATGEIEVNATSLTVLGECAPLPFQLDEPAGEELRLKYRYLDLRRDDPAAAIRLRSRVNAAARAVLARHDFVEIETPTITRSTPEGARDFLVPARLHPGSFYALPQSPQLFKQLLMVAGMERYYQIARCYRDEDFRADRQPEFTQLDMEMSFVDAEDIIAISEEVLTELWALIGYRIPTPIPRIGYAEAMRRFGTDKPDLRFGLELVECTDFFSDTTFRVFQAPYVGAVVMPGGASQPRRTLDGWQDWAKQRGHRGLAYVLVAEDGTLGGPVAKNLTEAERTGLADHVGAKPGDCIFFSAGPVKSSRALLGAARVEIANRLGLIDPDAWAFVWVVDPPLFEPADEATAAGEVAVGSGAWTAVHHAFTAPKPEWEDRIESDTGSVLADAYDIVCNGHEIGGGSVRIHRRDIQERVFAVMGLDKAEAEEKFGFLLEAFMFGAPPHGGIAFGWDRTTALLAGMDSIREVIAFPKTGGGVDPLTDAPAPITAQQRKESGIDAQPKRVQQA
# [4] = molecular target: AMP-activated protein kinase, AMPK (Homo sapiens) (UniProt P54646+O43741+P54619+Q9UGJ0+Q9Y478+Q13131+Q9UGI9); assay: AMP-dependent Kinase enzyme assay. An in vitro enzyme assay that detects ADP turnover that is directly proportional to AMPK activity. This uses naive AMPK that is activated during the assay with MK-8722; type: functional; details: 30 µM
# [5] = molecular target: Sialic acid-binding Ig-like lectin 9 (Homo sapiens) (UniProt Q9Y336); assay: Hs-Siglec9 ALPHAscreen SOP 20170721; details: 10 µM
# Chain of Sialic acid-binding Ig-like lectin 9 (Homo sapiens) (Q9Y336 whole entry): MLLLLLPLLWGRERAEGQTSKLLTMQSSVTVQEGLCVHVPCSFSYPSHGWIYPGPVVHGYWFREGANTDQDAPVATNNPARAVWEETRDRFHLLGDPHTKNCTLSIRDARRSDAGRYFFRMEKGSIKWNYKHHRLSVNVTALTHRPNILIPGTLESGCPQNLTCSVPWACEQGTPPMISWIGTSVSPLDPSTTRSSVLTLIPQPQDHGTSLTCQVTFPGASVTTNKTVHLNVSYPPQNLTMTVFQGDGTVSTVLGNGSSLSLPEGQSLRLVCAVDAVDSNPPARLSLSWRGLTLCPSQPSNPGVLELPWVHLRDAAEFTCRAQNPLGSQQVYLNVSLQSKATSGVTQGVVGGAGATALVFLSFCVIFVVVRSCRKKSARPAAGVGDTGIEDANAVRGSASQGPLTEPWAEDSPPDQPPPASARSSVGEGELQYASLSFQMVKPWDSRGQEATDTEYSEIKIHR
# Trypanosoma cruzi = assay: Trypanosoma cruzi phosphomannomutase and mannose-1-phosphate guanylyltransferase assay; type: functional; details: 10 µM
# [6] = molecular target: T3, Arginase-2, mitochondrial (Homo sapiens) (UniProt P78540); assay: in vitro enzyme assay to detect the production of urea directly proportional to the activity of Arginase II; type: functional; details: 33.3 µM; also: in the data most compounds retested in dose-response had high values
# T3 sequence (whole entry): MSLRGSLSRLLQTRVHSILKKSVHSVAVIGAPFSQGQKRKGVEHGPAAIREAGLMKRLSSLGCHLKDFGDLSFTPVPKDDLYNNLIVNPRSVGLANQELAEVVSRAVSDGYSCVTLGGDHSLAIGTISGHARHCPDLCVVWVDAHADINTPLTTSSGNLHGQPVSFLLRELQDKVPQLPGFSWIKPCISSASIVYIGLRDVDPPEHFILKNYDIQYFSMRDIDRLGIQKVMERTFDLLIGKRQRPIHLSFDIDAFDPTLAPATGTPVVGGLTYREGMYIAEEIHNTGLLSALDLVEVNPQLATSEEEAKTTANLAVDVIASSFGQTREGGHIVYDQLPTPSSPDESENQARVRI
# [7] = molecular target: T4, Proteasome subunit beta (Trypanosoma cruzi) (UniProt O96673); assay: Trypanosoma cruzi proteasome chymotrypsin-like activity (TcProtChymo) assay.; also: in the data most compounds retested in dose-response had high values; type: functional; details: 9.37 µM
# T4 sequence (whole entry): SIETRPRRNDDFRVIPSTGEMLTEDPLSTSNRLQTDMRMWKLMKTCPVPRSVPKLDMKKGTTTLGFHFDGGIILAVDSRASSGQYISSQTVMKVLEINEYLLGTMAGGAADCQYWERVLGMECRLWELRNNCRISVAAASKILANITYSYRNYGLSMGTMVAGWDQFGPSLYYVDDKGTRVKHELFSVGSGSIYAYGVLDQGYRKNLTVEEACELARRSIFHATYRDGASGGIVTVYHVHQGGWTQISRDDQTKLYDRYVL
# Homo sapiens = organism: Homo sapiens; assay: To identify inhibition of the IFN signalling (Jak-Stat) pathway via expression of an eGFP reporter gene under the control of an IFN-stimulated response element (ISRE) containing MxA promoter.; type: functional; details: 30 µM
# [8] = molecular target: Shiga toxin 2 (Escherichia coli O157:H7) (UniProt P09385+P09386); assay: E. coli 0.157:H7 Shiga Toxin SOP - stx2 screening assay; type: functional; details: 30 µM
# [9] = molecular target: T5, Tyrosyl-tRNA synthetase, putative (Trypanosoma cruzi (strain CL Brener)) (UniProt Q4DSP6); assay: Trypanosoma cruzi tyrosyl tRNA synthetase (TcYRS) _High Tyrosine SOP; type: functional; details: 30 µM; also: in the data most compounds retested in dose-response had high values
# T5 sequence (whole entry): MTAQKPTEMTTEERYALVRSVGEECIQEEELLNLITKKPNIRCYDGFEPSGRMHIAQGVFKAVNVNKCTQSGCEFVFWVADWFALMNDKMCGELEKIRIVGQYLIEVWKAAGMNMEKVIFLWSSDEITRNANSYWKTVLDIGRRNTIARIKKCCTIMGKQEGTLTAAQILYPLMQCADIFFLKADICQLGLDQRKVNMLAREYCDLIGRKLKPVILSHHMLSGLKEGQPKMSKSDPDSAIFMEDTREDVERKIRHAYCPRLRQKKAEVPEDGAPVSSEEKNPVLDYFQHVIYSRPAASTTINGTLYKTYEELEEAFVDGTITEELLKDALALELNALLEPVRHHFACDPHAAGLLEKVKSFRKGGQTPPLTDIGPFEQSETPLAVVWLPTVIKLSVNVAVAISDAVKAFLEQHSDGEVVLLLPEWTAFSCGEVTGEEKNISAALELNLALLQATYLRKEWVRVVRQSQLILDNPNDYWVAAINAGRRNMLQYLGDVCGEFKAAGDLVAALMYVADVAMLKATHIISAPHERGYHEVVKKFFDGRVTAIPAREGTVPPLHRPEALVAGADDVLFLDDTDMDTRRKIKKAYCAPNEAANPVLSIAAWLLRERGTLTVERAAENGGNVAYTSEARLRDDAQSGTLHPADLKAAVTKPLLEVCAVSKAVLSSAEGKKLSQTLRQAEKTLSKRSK
# [10] = molecular target: T5, Tyrosyl-tRNA synthetase, putative (Trypanosoma cruzi (strain CL Brener)); assay: Trypanosoma cruzi tyrosyl tRNA synthetase (TcYRS) SOP; type: functional; details: 30 µM
# [11] = molecular target: Chromo domain-containing protein 1 (Saccharomyces cerevisiae (strain ATCC 204508 / S288c) (Baker's yeast)) (UniProt P32657); assay: ScCHD-1 Enzyme Inhibition Assay; type: functional; details: 30 µM; also: in the data most compounds retested in dose-response had high values
# Chain of Chromo domain-containing protein 1 (Saccharomyces cerevisiae (strain ATCC 204508 / S288c) (Baker's yeast)) (P32657 whole entry, the tested form may be a part): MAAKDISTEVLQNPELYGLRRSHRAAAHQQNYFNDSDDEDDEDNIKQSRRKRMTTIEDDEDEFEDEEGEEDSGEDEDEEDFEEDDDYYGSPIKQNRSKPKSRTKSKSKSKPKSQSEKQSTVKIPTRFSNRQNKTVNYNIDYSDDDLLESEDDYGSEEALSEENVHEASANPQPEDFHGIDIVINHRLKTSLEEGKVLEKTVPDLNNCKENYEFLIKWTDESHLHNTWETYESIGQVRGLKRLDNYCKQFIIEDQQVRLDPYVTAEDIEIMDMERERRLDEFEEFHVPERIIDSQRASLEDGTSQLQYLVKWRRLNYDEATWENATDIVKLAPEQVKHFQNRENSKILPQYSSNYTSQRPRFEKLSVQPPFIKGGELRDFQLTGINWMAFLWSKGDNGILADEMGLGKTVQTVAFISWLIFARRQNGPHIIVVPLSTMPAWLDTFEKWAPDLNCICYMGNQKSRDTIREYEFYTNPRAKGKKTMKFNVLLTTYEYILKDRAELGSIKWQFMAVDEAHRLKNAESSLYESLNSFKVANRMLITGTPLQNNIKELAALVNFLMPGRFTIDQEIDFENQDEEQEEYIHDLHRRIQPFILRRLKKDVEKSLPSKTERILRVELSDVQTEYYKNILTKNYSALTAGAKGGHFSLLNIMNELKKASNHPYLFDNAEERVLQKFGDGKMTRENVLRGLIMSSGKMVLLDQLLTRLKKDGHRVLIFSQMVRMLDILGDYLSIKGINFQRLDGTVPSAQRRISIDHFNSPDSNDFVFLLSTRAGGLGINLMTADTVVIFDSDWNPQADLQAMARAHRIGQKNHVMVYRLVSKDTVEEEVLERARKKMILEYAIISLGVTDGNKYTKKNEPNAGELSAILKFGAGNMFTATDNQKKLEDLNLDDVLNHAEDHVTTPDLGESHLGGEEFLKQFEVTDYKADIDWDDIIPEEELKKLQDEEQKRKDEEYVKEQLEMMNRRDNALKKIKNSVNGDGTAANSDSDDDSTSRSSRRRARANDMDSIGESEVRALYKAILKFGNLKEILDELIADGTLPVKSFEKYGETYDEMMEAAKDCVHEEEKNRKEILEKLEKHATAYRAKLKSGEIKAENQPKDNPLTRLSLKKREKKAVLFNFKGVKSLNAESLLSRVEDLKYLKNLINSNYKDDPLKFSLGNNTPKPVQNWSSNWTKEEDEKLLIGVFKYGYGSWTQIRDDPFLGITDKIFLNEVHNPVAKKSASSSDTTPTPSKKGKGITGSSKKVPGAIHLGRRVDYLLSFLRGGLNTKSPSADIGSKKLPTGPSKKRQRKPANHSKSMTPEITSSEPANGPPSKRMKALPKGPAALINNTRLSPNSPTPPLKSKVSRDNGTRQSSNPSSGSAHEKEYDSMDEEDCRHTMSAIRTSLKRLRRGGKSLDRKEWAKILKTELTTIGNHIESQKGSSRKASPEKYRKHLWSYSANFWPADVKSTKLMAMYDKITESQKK
Compound,Percent Effect [1] [%],Percent Effect [2] [%],Percent Effect [3] [%],Percent Effect [4] [%],Percent Effect [5] [%],Percent Effect (Trypanosoma cruzi) [%],Percent Effect [6] [%],Percent Effect [7] [%],Percent Effect (Homo sapiens) [%],Percent Effect [8] [%],Percent Effect [9] [%],Percent Effect [10] [%],Percent Effect [11] [%]
Cc1cc(CN2C[C@@H]3COC[C@]3(CNC(=O)c3ccno3)C2)no1,-5.72,2.7,6.65,2.65,4.53,0.293,8.6,13.1,-16.8,-2.33,3.24,5.13,1.22
O=C(Cc1ccccc1)N1CCN(Cc2noc(C3CC3)n2)CC1,-1.81,11.4,-2.26,0.817,1.57,-4.62,-3.23,12.9,-5.12,0.476,7.29,15.2,-22.4
NC(=O)N1C[C@H]2CN(Cc3nccs3)C[C@H]2C1,0.982,10.8,2.58,9.05,-13,-3.62,1.59,16.6,5.62,-3.75,3.24,12.8,-3.89
Cc1cccc(CN2C[C@H](NS(C)(=O)=O)[C@@H]3OCCC[C@@H]32)n1,-0.629,-5.33,-2.65,9.72,5.95,-4.83,-50,0.513,3.24,-15.5,1.04,-5,-2.83
c1cnc(NC[C@@H]2CCC[C@@H]3CN(Cc4cccnc4)C[C@@H]32)nc1,0.229,10.8,-0.324,-2.93,-7.32,1.56,25.4,15.5,10.2,-34.3,13.9,18.3,-3
O=C(CN1CCN(C(=O)Cc2ccc3c(c2)OCCO3)CC1)NC1CC1,-0.996,18.2,3.1,0.741,0.674,2.06,-2.13,11.8,-0.0292,-19.4,6.8,12.2,-6.48
CCn1cc(CN2CCCN(C(=O)Cc3cccs3)CC2)cn1,-4.84,22.8,-2.8,-10.6,3.48,6.52,-0.76,15.6,-4.27,-21.2,10.3,29.1,-8.38
COCCO[C@@H]1C[C@H]2CN(C(=O)c3ccc(C)nc3)CCN2C1,0.459,10.7,6.84,-2.91,3.06,-3.86,-51.4,8.89,-12.5,-18.6,4.17,15,-6.6
Cc1ccc(N2CCO[C@H]3CN(Cc4cnn(C)c4)C[C@H]32)nn1,-2.13,-2.7,-2.15,0.154,-4.13,-6.55,4.78,18.4,0.179,-2.36,6.49,10.3,2.29
